From the supplement of paper PMC6555819

Experiments:
Assay in all cases: PBM binding z-score (relative to random genomic background probes); higher = stronger binding; sequences stand for … in GC…GCGATTGACAGCGTAGAATGAAGG
[1] = system: FXR:RXRa (NR concentration 270 nM, RXRa partner concentration 90 nM)
In short: (§1)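 Each nuclear receptor dimer, without ligand, was incubated for 1 h on custom Agilent 4×180K protein-binding microarrays. Binding was detected with antibodies against each partner (one per run), and scanned fluorescence was regression-normalized. The binding z-scores are referenced to random human genomic background probes.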

[2] = system: LXRa:RXRa (NR concentration 270 nM, RXRa partner concentration 90 nM)
In short: as §1

[3] = system: LXRa homodimer (NR concentration 270 nM)
In short: as §1

[4] = system: LXRb:RXRa (NR concentration 270 nM, RXRa partner concentration 90 nM)
In short: as §1

[5] = system: LXRb homodimer (NR concentration 270 nM)
In short: as §1

[6] = system: PPARa:RXRa (NR concentration 270 nM, RXRa partner concentration 90 nM)
In short: as §1

[7] = system: PPARg:RXRa (NR concentration 180 nM, RXRa partner concentration 90 nM)
In short: as §1

[8] = system: PPARg:RXRa 270nM:90nM, anti-RXR (NR concentration 270 nM, RXRa partner concentration 90 nM)
In short: as §1

[9] = system: PPARg:RXRa 30nM:10nM, anti-RXR (NR concentration 30 nM, RXRa partner concentration 10 nM)
In short: as §1

[10] = system: PPARg:RXRa 90nM:30nM, anti-RXR (NR concentration 90 nM, RXRa partner concentration 30 nM)
In short: as §1

[11] = system: PPARg:RXRa DBDmut IVT, anti-RXR (DBD mutation: RXRa K156A/R161A, NR concentration 270 nM, RXRa partner concentration 90 nM)
In short: as §1

[12] = system: PPARg:RXRa IVT, anti-PPARg (NR concentration 270 nM, RXRa partner concentration 90 nM)
In short: as §1

[13] = system: PPARg DBDmut:RXRa IVT, anti-PPARg (DBD mutation: PPARg1 K132A/R137A, NR concentration 270 nM, RXRa partner concentration 90 nM)
In short: as §1

[14] = system: PPARg DBDmut IVT, anti-PPARg (DBD mutation: PPARg1 K132A/R137A, NR concentration 270 nM)
In short: as §1

[15] = system: PPARg homodimer (NR concentration 180 nM)
In short: as §1

[16] = system: PXR:RXRa (NR concentration 270 nM, RXRa partner concentration 90 nM)
In short: as §1

[17] = system: PXR homodimer (NR concentration 270 nM)
In short: as §1

[18] = system: RARa:RXR (NR concentration 270 nM, RXRa partner concentration 90 nM)
In short: as §1

[19] = system: RARa homodimer (NR concentration 270 nM)
In short: as §1

[20] = system: RARb:RXRa (NR concentration 270 nM, RXRa partner concentration 90 nM)
In short: as §1

Sequence	PBM binding z-score [1]	PBM binding z-score [2]	PBM binding z-score [3]	PBM binding z-score [4]	PBM binding z-score [5]	PBM binding z-score [6]	PBM binding z-score [7]	PBM binding z-score [8]	PBM binding z-score [9]	PBM binding z-score [10]	PBM binding z-score [11]	PBM binding z-score [12]	PBM binding z-score [13]	PBM binding z-score [14]	PBM binding z-score [15]	PBM binding z-score [16]	PBM binding z-score [17]	PBM binding z-score [18]	PBM binding z-score [19]	PBM binding z-score [20]
AGTCAAAGTTCATCTAGATAACGTAAGATATGCT	7.05	5.89	5.02	4.13	1.82	5	6.44	6.12	3.12	5.43	0.216	2.84	1.25	1.73	2.62	5	4.36	3.39	1.59	4.9
ACTAGCAGGCGAAGGGTCACTCAAGATTAGTCCG	2.18	2.19	0.132	2.12	-0.71	3.72	5.6	5.62	3.86	6.27	-0.0679	2.22	-0.671	-0.597	1.88	2.32	-0.24	3.29	-0.0684	3.31
CCTAGCAGTCCAATCTGGGTCACTCAAGGCTTGA	0.349	0.868	-0.0916	0.921	-0.342	2.91	1.73	2.01	-0.0165	1.64	3.55	4.58	-0.524	-0.84	0.738	1.04	-0.0331	1.58	-0.751	1.17
ACTCGGAGGACAAAGGTCATAGCTACGCCAGTGA	6.1	5.52	4.19	4.73	0.856	6.18	8.47	7.15	6.46	8.09	1.2	4.45	0.463	0.599	3.32	5.22	0.775	5.76	1.36	4.83
TCTAGCAGGCCAGAGGGTTACTCAAGAGGTACGG	-0.419	-0.0387	-1.02	-0.282	-1.4	0.38	0.82	1.73	1.86	1.81	0.735	-0.175	-1.35	-1.09	-0.477	-0.175	-0.868	-0.0112	-0.732	0.213
TAGCCTAGGTCAGATCGGGCCAGTTTACGCTATA	2.08	0.989	-0.49	0.503	-0.465	1.74	0.188	0.541	-0.568	-0.123	0.41	1.12	-0.332	-0.719	0.0651	1.13	-0.787	0.463	-1.05	2.69
GCTTACGGGTCAAAGGTTGTAGCATGAATAGAAT	7.18	4.99	0.175	4.72	0.259	6.6	9.83	8.57	7.45	9.31	5.13	5.38	0.728	1	3.02	5.04	0.237	7.21	0.364	3.99
ATCTCTACGTAAAAGTTCAGTGAATCCCGAGGAT	0.535	1.12	1.27	0.881	1.33	0.835	0.595	1.55	0.654	1.25	-0.177	0.157	1.69	2.47	0.954	1.69	1.8	0.802	1.16	2.35
CCTTACGGGTCATGAGGTTATAGCACGACGAGCG	7.04	4.93	0.379	3.84	0.286	5.85	5.69	5.69	2.37	4.58	3.29	4.22	1.38	0.99	3.37	4.44	0.345	5.82	1.27	4.11
GCTTGTAGGTCAAGGTTAAGAAAGACTAAGCTAA	5.3	4.01	0.371	3.16	0.186	5.37	9.1	7.63	6.21	7.79	7.82	8	2.05	1.01	1.99	2.52	0.226	3.43	1.18	4.32
ATGTCTAGGTAAGACTCAGTTCAGTGAAGAACGC	-0.0311	0.274	0.049	-0.259	-0.00137	-0.0837	0.0566	0.15	-0.029	-0.0514	0.955	0.996	0.297	0.538	0.433	0.668	1.4	-0.0923	0.712	0.132
CCTACTGGGCCATCAGGCCATTGATATCAACGTT	0.133	-0.192	-0.106	-0.246	-0.678	0.569	1.16	1.79	0.105	0.915	3.85	3.8	-0.657	-0.731	0.142	-0.281	-0.336	-0.428	-0.00311	0.28
ACTACCAGGCCAAGTTTGGGTCACTCAAACAAAG	0.642	0.276	0.197	1.05	0.0374	1.58	0.43	0.598	-0.29	0.255	1.12	2.04	0.0556	-0.292	0.797	0.921	0.121	1.45	0.491	2
CGAACTAGGTCAGAACAGGAGAGTGAAGGATGAT	0.927	0.589	-0.174	0.371	-0.252	3.11	5.25	4.6	1.34	3.7	7.25	7.15	1.13	1.4	0.511	0.126	-0.235	0.576	0.206	2.94
CGTCCAAGGTCAAGGTCAGTCAAAGAGACTCGAA	7.71	5.91	1.64	4.85	1.09	5.93	6.39	5.98	2.6	4.69	4.13	4.78	1.48	-0.095	4.54	4.99	1.7	5.42	2.49	5.83
ACCAGCAGGCCAAGTTTGGGTCACTCAAACAAAG	0.266	-0.108	-0.521	0.635	-0.887	1.31	-0.217	0.223	-0.767	-0.323	-0.512	0.814	-0.754	-1.36	0.25	0.747	-0.419	1.27	-0.97	1.89
TATCCTAGGTCATTGGGCCAGTATAGTACGCATC	4.8	6.02	5.49	3.44	2.48	4.44	5.45	4.94	2.33	4.11	4.13	5.49	1.68	3.21	2.35	2.21	0.746	2.96	0.931	3.98
CCTTATGGGTCACTCCAGGTTATAGCATCGGAGT	3.67	7.24	1.43	4.49	-0.105	3.92	4.6	4.39	1.84	3.6	5.51	5.56	1.27	1.01	1.61	4.22	0.18	2.9	0.657	3.35
TGAATGAGGTTATATGATCAGGGAACGTTGCAAA	1.85	1.48	-0.0351	1.25	0.134	2.97	1.44	1.76	1.05	1.45	1.01	1.63	0.22	0.825	0.489	1.04	0.00293	1.77	0.606	1.26
GCAACGAGGGCAAAGTTGATAGCATCTGTCGACG	1.14	1.01	-0.469	0.805	-0.643	3.7	5.92	6.03	4.83	6.51	2.74	3.19	0.065	-0.728	0.234	1.18	-0.438	1.53	-0.122	2.34
CTACCAAGGTGAACAAGGTCCTTGATTACTATTC	0.682	0.376	-0.214	0.744	-0.587	1.57	0.578	0.855	-0.122	0.296	2.33	2.45	0.391	-0.0815	0.182	0.728	0.218	0.944	-0.035	1.64
GTAACAAGGTGAATAGGTCGTTGATGAGTAGGCG	1.22	1.04	0.00254	0.69	-0.186	2.9	2.64	2.88	1.27	2.48	3.26	3.65	0.827	0.585	1.61	1.02	0.451	2.04	0.797	2.06
TCGAGTAGGTTCGGGGCATTCAGAATGGCGTCGA	-0.238	-0.318	-0.554	-0.184	-1.07	0.187	-0.622	0.0439	0.452	0.234	0.529	-0.193	-0.804	-0.918	-0.546	-0.101	-0.4	-0.0228	-1.08	0.221
ATCTCTAGCTAACAAGTTCAGTGAAAGAGAGGAC	0.604	0.71	0.538	0.504	0.838	0.381	0.2	-0.0606	0.335	0.17	-0.615	0.373	0.64	1.17	0.988	1.36	1.62	0.744	1.13	1.15
TGAATGAGGTTATAAGATCAGGGACCGTTGCAAA	1.45	1.26	0.0374	1.01	-0.286	2.6	1.45	2.32	0.865	1.63	1.22	1.99	0.832	-0.0564	0.812	0.874	0.0306	1.43	-0.64	1.33
ATATGTAGGTTAAGGATCATTCAGGTTGGTTCGC	0.726	1.25	0.404	1.18	0.352	4.46	8.08	7.41	6.08	8.34	7.22	7.16	3.09	2.12	1.49	1.19	0.266	1.13	1.1	1.2
TGAATGAGGTTAAAGAGCAGGGAACGTGGCGTCG	2.98	2.56	-0.586	1.45	0.129	4.23	4.98	6.01	4.52	5.96	2.26	3.24	-0.099	-0.275	0.719	1.53	-0.274	2.52	0.12	1.94
TTATCAAGGTGAAGGTCGTTGATCCCTCTGTAGA	2.51	1.93	0.076	1.75	-0.0841	3.01	2.92	3.88	2.1	3.49	2.89	3.99	1.51	0.341	1.18	1.66	0.515	2.18	-0.235	2.21
CCGACTGGTGCAGAAAGGTTACCATACCATCCGG	0.086	0.429	-0.181	0.491	-0.9	1.73	0.848	1.18	-0.313	0.336	-0.779	-0.294	-0.872	-1.11	1.03	1	0.0978	1.65	-0.557	1.43
